Bioassay records deposited in PubChem BioAssay by National Center for Advancing Translational Sciences (NCATS).
In the library only some 17% were active in any assay of this set; here they are far more common.
TDP1 inh – inhibitors of human tyrosyl-DNA phosphodiesterase TDP1 | Q9NUW8 | recombinant TDP1, AlphaScreen DNA substrate cleavage | Potency, µM (doses to about 130 µM), without a hit: at the highest dose activity change, negative = inhibition, actives largely listed as inhibitors | 350,000 tested, 0.28% active; note: % is set by controls: 0 for no effect and ±100 for the full control effect; nearly all actives have a fitted effect of over 40% in size
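Signal: AlphaScreen proximity between streptavidin donor and anti-FITC acceptor beads on intact substrate. Reaction: Tdp1 1 nM, substrate 15 nM final, 5 min RT after 15 min compound preincubation.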
ClpP mod – qHTS Assay for Activators of ClpP | ATP-dependent Clp protease proteolytic subunit (Bacillus subtilis (strain 168)), P80244 | purified B. subtilis ClpP, FRET peptide cleavage, 20 min | Potency, µM (top dose mostly 57.5 µM), inactives show at the top dose activity change, negative = active | 340,000 tested, 1.9% active | AID 651965, 2013; active = well fitted falling curve with a large enough effect; inconclusive = small, poorly fitted or top-dose-only effect; inactive = no such curve, though single readings can be large or run the other way; note: the source files actives as falling curves though it sought activators and does not explain the sign; nearly all actives have a fitted effect of over 65% in size
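ClpP 10 microg/mL final, pH 8 Tris/KCl buffer with BSA, glycerol, Tween-20; compound pinned in; FRET-FV substrate; RT 20 min; Ex320/Em430; ΔFRET vs ADEP 5.8 microM, DMSO, no enzyme.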
TDP1 cell CPT – growth inhibition of DT40 Tdp1-/-;hTDP1 cells with camptothecin (screen for TDP1 inhibitors); Potency, µM (top dose mostly 46.2 µM), for inactives: at the highest dose activity change, negative = growth inhibition, usual class: inhibitors; 420,000 tested, 12% active; chicken DT40 Tdp1-/-;hTDP1 cells + 20 nM CPT, ATP luminescence, 48 h; note: % is set by controls: 0 for no effect and ±100 for the full control effect; nearly all actives have a fitted effect of over 55% in size
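Chicken DT40 Tdp1-/- cells complemented with human TDP1, 400 cells/well, exposed to compounds plus 20 nM camptothecin for at least 48 h at 37 C; viability read as ATP content by CellTiter-Glo luminescence.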
DT40 TDP1 no CPT – qHTS for Inhibitors of human tyrosyl-DNA phosphodiesterase 1 (TDP1): qHTS in cells in absence of CPT; 420,000 tested, 15% active; DT40 Tdp1-/- hTDP1 cells, no CPT, ATP luminescence, 48 h; Potency, µM (highest dose often 46.2 µM), inactives show at the top dose activity change, negative = growth inhibition, hits mostly inhibitors; note: % is set by controls: 0 for no effect and ±100 for the full control effect; nearly all actives have a fitted effect of over 55% in size
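Compound effects on proliferation are scored in DT40 Tdp1-/-;hTDP1 cells in the absence of CPT. ATP levels (CellTiter-Glo luminescence) are recorded after a ≥48 hr, 37 °C incubation.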
* marks the source's active call; other numbers are inactive results; ? = inconclusive; / = no result given; [ ] = remark or other dose. Unless noted, calls come from the whole dose curve; as a rule, active = well fitted curve in the direction sought with a large enough effect; inconclusive = small, poorly fitted or top-dose-only effect, or another doubt; inactive = no such curve, though single readings can be large; an effect the other way counts as inactive or inconclusive. Potency is the fitted concentration of half-maximal effect.

SMILES | TDP1 inh | ClpP mod | TDP1 cell CPT | DT40 TDP1 no CPT
CCc1ccc(NC(=O)CSc2nc3ccccc3c(=O)n2CCNC(C)=O)cc1 | 1% | 0% | -21% | -22%
CC1CCCN(C(=O)c2ccc(S(=O)(=O)N3CCC(c4nc5ccccc5s4)CC3)cc2)C1 (stereo unspecified) | / | 0% | 12µM* | 6.5µM*
CCC(=O)NC(=S)Nc1ccc(NC(=O)COc2ccc(Cl)c(C)c2)cc1 | -2% | 4% | 13µM* | 16µM*
COc1cc(C2C(C#N)=C(C)NC(C)=C2C#N)cc(OC)c1OC | 5% | / | 11% | -9%
O=C(c1cc(Cl)nc2ccccc12)N(Cc1nnc(-c2ccc(Cl)cc2)o1)C1CC1 | -13% | -1% | 12µM* | 16µM*
CCN(C(=O)CSc1nnnn1C)C1CCCCC1 | 0% | 1% | ? | -28%
CC(=O)Nc1nc2ccccc2[nH]1 | 5% | 1% | 17% | -7%
COc1ccc(OC)c(NC(=O)C2(C)CCN2CCOc2ccccc2)c1 (stereo unspecified) | / | -3% | 23µM* | ?
CCC1CN(CCNC(=O)c2cc(C)nn2CC)Cc2cc(OC)ccc2O1 (stereo unspecified) | / | / | -3%[9.04 µM] | ?
N[C@H](CCC(=O)N[C@H](CSN=O)C(=O)NCC(=O)O)C(=O)O | -4% | / | 0% | -14%
CC(=O)Nc1cc(-c2ccccc2CN(C)C)cn2c(-c3ccc(F)c(Cl)c3)cnc12 | / | 4% | ? | ?
Cc1oc(S(=O)(=O)N2CCCCC2)cc1NC(=O)Nc1ccc(Cl)cc1 | 9% | 0% | 16µM* | 16µM*
CCN1C(=O)/C(=C/C=C2/SCCN2C)SC1=S | 1% | -2% | ? | 13µM*
COc1ccc(OC)c(S(=O)(=O)N2CCCC(N3CCN(c4ccccc4)CC3)C2)c1 (stereo unspecified) | 5% | 0% | ? | 26µM*
O=C(Nc1nc(-c2ccc([N+](=O)[O-])cc2)cs1)C1=COCCO1 | / | 0% | -25% | 9.2µM*
Cn1cc(CN2CCCC(C(=O)Nc3cccc(-c4cc5ccccc5[nH]4)c3)C2)cn1 (stereo unspecified) | 7% | -1% | ? | ?
CCn1nc(C)c(CNC(=O)CCc2nnc(-c3ccc(C(C)=O)s3)o2)c1C | -4% | / | 2% | -25%
Cc1[nH]nc(-c2ccc(OCc3cnn(-c4ccccc4)c3)cc2O)c1Oc1ccccc1F | 6% | ? | ? | 21µM*
CC(=O)C1=C(O)C(=O)N(Cc2ccccc2)C1c1ccc(Cl)cc1 (stereo unspecified) | / | / | 25% | -9%
O=C(CCC1CCCN(C(=O)CCCc2ccccc2)C1)N1CCN(c2ccccn2)CC1 (stereo unspecified) | / | -10% | 21µM* | ?
Cn1c(N)c(C(=O)COC(=O)COc2ccc(Cl)cc2Cl)c(=O)n(C)c1=O | -2% | 0% | -23% | -9%
Cc1ccc(NC(=O)Cn2nc(C)c3nn(-c4ccc(Cl)cc4)c(C)c3c2=O)cc1C | 0% | -4% | ? | 15µM*
Cc1ccc(-c2noc(COc3ccc(Br)c(C)c3)n2)cc1 | 0% | -2% | -3% | -12%
CCCc1nnc(NC(=O)CCC(=O)NCc2ccc(OC)cc2)s1 | / | / | 11% | 11%
CCN1C(=O)[C@@H]2[C@@H](c3ccc(-c4ccc(Cl)c(Cl)c4)cc3)N3CCC[C@@]3(C(=O)OC)[C@@H]2C1=O | 7% | -8% | 8.2µM* | 7.3µM*
Cc1cc2c(N=NC(=O)C3CC3c3ccccc3)c(O)[nH]c2cc1Br (stereo unspecified) | 2% | -1% | -20% | ?
Oc1ccc2c(c1)OCC1(O)Cc3cc(O)c(O)cc3C21 (stereo unspecified) | -10%[56.1 µM] | 1% | 6.5µM* | 6.5µM*
O=C(Nc1cccs1)Nc1c(F)cc(F)cc1Br | -2% | -1% | 7.3µM* | 23µM*
COc1cc(/C=C(\CC(=O)O)c2nc3ccccc3s2)cc(OC)c1O | -13% | 0% | -16% | ?
CCCOc1cccc(C2c3c(-c4ccccc4O)n[nH]c3C(=O)N2Cc2ccco2)c1 (stereo unspecified) | 11% | -4% | ? | ?
